# Data taken from PubChem BioAssay (Tox21).
# Records with an inconclusive call do not appear. Active and inactive are the calls of the source. Calls follow the shape of the full dose curve.
# Target: Acetylcholinesterase (Homo sapiens) (UniProt P22303)
# Assay: Acetylcholinesterase (AChE) small molecule antagonists: colormetric cell-based qHTS assay (AID 1347395); also: nearly all actives have a fitted effect of over 30% in size
# Settings: SH-SY5Y cells AChE activity, colorimetric (Ellman); series mostly up to 115 µM; activity, negative = inhibition: at the top concentration
# Description: National Center for Advancing Translational Sciences [NCATS]
# Division of Preclinical Innovation [DPI]
# U.S. Environmental Protection Agency [EPA]
# National Institutes of Environmental Health Sciences [NIEHS]
# National Toxicology Program [NTP]
# U.S. Food and Drug Administration [FDA]
# Acetylcholinesterase (AChE) is the primary cholinesterase in the body that hydrolyzes a key neurotransmitter, acetylcholine. Inhibition of AChE activity can lead to neurotoxicity. The known inhibitors include organophosphorous pesticides (OP), chemical warfare agents, drugs, and various phytochemicals.
# A homogenous cell-based assay using the Amplite Colormetric acetylcholinesterase assay kit (AAT Bioquest, Sunnyvale, CA) was used to evaluate the chemicals in the Tox21 10K library that inhibit AChE activity. The assay uses 5, 5-dithiobis-(2-nitrobenzoic acid) (DTNB) to quantify the thiocholine produced from the hydrolysis of acetylthiocholine by AChE from the SH-SY5Y cells.
# Tox21 Assay Protocol Summary:
# For the cell-based AChE assay, 2,000 SH-SY5Y cells in 4 uL/well were dispensed into black, clear-bottom 1536-well plates using a Multidrop Combi dispenser (Thermo Scientific, MA). The assay plates were incubated overnight at 37 C to allow cells to attach to the wells, followed by the transfer of 23 nL of compound or DMSO (vehicle control) by a Pintool Station (Wako Automation, CA). The plates were incubated for 30 min at 37 C and 5% CO2, followed by the addition of 4 uL of detection cocktail solution (DTNB, acetylthiocholine) into each well using a Flying Reagent Dispenser (Beckman Coulter, CA) and then 90 min incubation at 37 C.
# % is scaled to controls: 0 for no effect and ±100 for the full control effect; potency is read from the fitted curve at half-maximal effect.
# Chain of Acetylcholinesterase (Homo sapiens) (P22303 whole entry, looked up): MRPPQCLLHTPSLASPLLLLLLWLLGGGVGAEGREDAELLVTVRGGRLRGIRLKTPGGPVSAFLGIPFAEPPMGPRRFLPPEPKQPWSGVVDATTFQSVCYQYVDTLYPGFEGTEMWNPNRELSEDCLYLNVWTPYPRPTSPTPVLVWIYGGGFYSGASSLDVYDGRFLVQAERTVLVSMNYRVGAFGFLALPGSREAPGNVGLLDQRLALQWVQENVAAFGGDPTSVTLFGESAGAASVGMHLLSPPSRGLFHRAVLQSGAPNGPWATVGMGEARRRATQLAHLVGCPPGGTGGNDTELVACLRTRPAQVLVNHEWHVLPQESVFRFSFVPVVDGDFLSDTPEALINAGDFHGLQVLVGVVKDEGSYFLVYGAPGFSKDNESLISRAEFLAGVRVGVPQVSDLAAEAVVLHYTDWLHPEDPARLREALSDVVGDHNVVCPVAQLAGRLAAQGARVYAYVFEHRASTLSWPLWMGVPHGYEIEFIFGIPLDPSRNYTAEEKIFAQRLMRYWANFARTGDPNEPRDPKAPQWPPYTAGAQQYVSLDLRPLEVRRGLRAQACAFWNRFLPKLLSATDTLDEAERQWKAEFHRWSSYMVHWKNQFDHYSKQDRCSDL
SMILES,"activity, negative = inhibition",Potency
CCCCC(O)(Cn1cncn1)c1ccc(Cl)cc1Cl (stereo not given),-6.76% (inactive),–
CCOC(=O)COc1cc(-c2nn(C)c(OC(F)F)c2Cl)c(F)cc1Cl,2% (inactive),–
O=S(=O)(Cl)c1ccccc1,-3.79% (inactive),–
O=C(NCc1cccnc1)Nc1ccc([N+](=O)[O-])cc1,-0.342% (inactive),–
CCCN(CC1CC1)c1c([N+](=O)[O-])cc(C(F)(F)F)cc1[N+](=O)[O-],1.12% (inactive),–
C(=NC1CCCCC1)=NC1CCCCC1,–,inactive
IC(I)=C(I)I,12.4% (inactive),–
O=C=Nc1ccc(Cl)cc1,1.3% (inactive),–
NC(=O)C(Cl)(Cl)Cl,-2.25% (inactive),–
C=COC(C)=O,1.19% (inactive),–
O=[N+]([O-])c1ccc(F)c([N+](=O)[O-])c1,48% (inactive),–
C=CC(=O)OC(C)(C)C,-0.658% (inactive),–
C=CC(=O)NCNC(=O)C=C,-0.205% (inactive),–
CC(=O)c1cc2c(cc1C)C(C)(C)C(C)CC2(C)C (stereo not given),2.68% (inactive),–
CCc1ccc(C(=O)NN(C(=O)c2cc(C)cc(C)c2)C(C)(C)C)cc1,0.0931% (inactive),–
CC(c1ccc(O)cc1)(c1ccc(O)cc1)c1ccc(O)cc1,-4.53% (inactive),–
CCOP(=S)(OCC)SCSCC,–,63.3 µM (active)
COc1cc(CC(C)N)cc2c1OCO2 (stereo not given),-0.167% (inactive),–
BrCC(Br)C1CCC(Br)C(Br)C1 (stereo not given),2.85% (inactive),–
CCC(Cl)CCl (stereo not given),0.643% (inactive),–

SMILES,"activity, negative = inhibition",Potency
CN1C(=O)C(O)N=C(c2ccccc2)c2cc(Cl)ccc21 (stereo not given),-10.1% (inactive),–
O=C1NCN(c2ccccc2)C12CCN(CCCOc1ccc(F)cc1)CC2,-2.11% [at 52.9 µM] (inactive),–
C/C=C/C=O,-1.11% (inactive),–
O=S1(=O)OC(c2cc(Br)c(O)c(Br)c2)(c2cc(Br)c(O)c(Br)c2)c2ccccc21,0.405% (inactive),–
CCOC(=O)CBr,1.34% (inactive),–
[CH3][Sn]([CH3])([Cl])[Cl],–,inactive
O=C(NC(=O)c1c(F)cccc1F)Nc1ccc(OC(F)(F)C(F)OC(F)(F)F)c(Cl)c1 (stereo not given),0.875% [at 52.9 µM] (inactive),–
Brc1ccccc1,0% (inactive),–
Clc1ccc(C2(Cn3cncn3)CC(Br)CO2)c(Cl)c1 (stereo not given),-16.3% (inactive),–
O=NN1CCCCCC1,-4.85% (inactive),–
ClCC(Br)CBr (stereo not given),0.158% (inactive),–
O=C1CN=C(c2ccccc2)c2cc(Cl)ccc2N1CC1CC1,-4.29% (inactive),–
CC(C)O.CC(C)O.OCCN(CCO)CCO.OCCN(CCO)CCO.[Ti],1.26% (inactive),–
N#C/C(N)=C(/N)C#N,-0.614% (inactive),–
NC(=O)CI,-17.1% (inactive),–
O=[Se]=O,-1.02% [at 52.9 µM] (inactive),–
Clc1cccc(SC2CCNCC2)n1,0.264% [at 52.9 µM] (inactive),–
COP(=S)(Oc1cc(Cl)c(Br)cc1Cl)c1ccccc1 (stereo not given),–,63.3 µM (active)
Cc1cc(=O)[nH]o1,-2.51% (inactive),–
C=CC(=O)OCCCCO,3.59% (inactive),–
